# Bioassay records: PubChem BioAssay, several laboratories
# An excerpt weighted towards active compounds, which were near 8.9% of everything screened.
# WNV protease inh = WNV NS2B-NS3 proteinase inhibition. P06935. WNV NS2B-NS3 protease, fluorogenic substrate Ex360/Em465; active compounds read low. z-score (no concentration beside the values). 0.18% of 65,000 active. AID 577; in the data active = z-score below about -3
# M1 ag = M1 muscarinic receptor agonism | CHO-M1 cells, Fluo-4 calcium fluorescence, agonist mode; active compounds read high | B-score at 10 µM | 3% of 64,000 active;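 active = fluorescence rise, raw or as B-score row- and column-corrected plate score, outside the 99.7% band of its plate's samples, either direction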
# M1 antagonist = M1 muscarinic receptor (rat) antagonism; P08482; CHO-M1 cells, Fluo-4 calcium, ACh EC80 antagonist mode; active compounds read low; B-score at 10 µM; 3.4% of 64,000 active;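 active = calcium fluorescence response, raw or row-and-column corrected B-score, differing from the plate sample mean either way at a set confidence level, mostly lower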
# Target sequence (P08482 whole entry, looked up): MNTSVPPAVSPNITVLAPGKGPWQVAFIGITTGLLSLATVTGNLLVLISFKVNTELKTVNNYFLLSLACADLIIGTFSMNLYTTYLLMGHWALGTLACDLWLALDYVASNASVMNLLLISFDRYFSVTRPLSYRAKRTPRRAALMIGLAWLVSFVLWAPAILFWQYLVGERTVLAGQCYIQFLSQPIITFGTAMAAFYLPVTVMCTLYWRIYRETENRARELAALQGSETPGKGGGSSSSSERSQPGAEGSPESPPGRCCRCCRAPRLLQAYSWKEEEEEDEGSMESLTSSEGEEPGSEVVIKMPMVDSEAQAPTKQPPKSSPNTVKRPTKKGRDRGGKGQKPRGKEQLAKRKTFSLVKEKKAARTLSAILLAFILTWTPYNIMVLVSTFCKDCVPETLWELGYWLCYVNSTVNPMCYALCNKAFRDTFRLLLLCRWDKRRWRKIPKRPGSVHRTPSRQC
# Htt clearance = mutant huntingtin protein clearance; 0.42% of 47,000 active; HeLa Exon1htt(103Q)mCFP, aggregate imaging; zero = plate's median compound well; inhibition, % at 1.5 µM; AID 853;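 active = inhibition of aggregate fluorescence above about 70%, also judged a hit by eye on the cell image, limit read from the data, passing the limit was not always enough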;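 also: cells exposed to compound for three days before fixation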
# D1 allo mod = allosteric modulators of human D1 dopamine receptor. B-score at 10 µM. P21728. HEK293 D1, CRE-luciferase, dopamine EC30 potentiation; actives deviate in either direction. 5.9% of 58,000 active;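 active = luminescence count or its row- and column-corrected plate score outside the 99.7% band of the plate's sample wells, on either side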
# D1 PAM confirm = confirmation of human D1 dopamine receptor allosteric modulators | shares compounds with D1 allo mod | HEK293 D1 CRE-luciferase, dopamine EC30 potentiation; active compounds read high | luminescence at 10 µM | 88% of 2,200 active | AID 642;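 active = luminescence in either of two replicates above the same-plate mean plus 3 SD of the low-dose dopamine control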
# D1 ag no DA = activates D1 CRE-luciferase signal without dopamine present; shares compounds with D1 allo mod; HEK293 D1 CRE-luciferase, luminescence, no dopamine; active compounds read high; luminescence at 10 µM; 0.8% of 1,900 active; AID 646; in the data active = luminescence above about 3900
# Isoprot counter = counter-screen for D1 modulators: isoproterenol response in HEK293 cells; shares compounds with D1 allo mod; HEK293 D1 CRE-luciferase, isoproterenol EC30 counter-screen; calls only at 10 µM; 63% of 2,200 active; AID 647;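 active = luminescence in either replicate above plate mean of wells with a partly effective reference agonist dose plus 3 SD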;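 also: isoproterenol raises cAMP through native beta-adrenoceptor Gs so signal bypasses D1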
# Hits are given with their value; i = inactive; nt = not tested or not shown; + = active, no number.
SMILES,WNV protease inh,M1 ag,M1 antagonist,Htt clearance,D1 allo mod,D1 PAM confirm,D1 ag no DA,Isoprot counter
Cc1csc2c(C#N)c(=O)c3c(n12)CCC3,i,i,i,i,4.4,6564,i,i
CSc1ccc(C2C(C#N)=C(N)N(c3ccccc3)C3=C2C(=O)CCC3)cc1 (stereo not given),i,i,i,nt,2.6,10676,i,i
CNC(=O)c1cc2c(=O)n3cccc(C)c3nc2n1C,i,i,i,nt,i,nt,nt,nt
CCN(CC)c1ccc(C2NCC(c3ccc([N+](=O)[O-])cc3)O2)cc1 (stereo not given),nt,nt,nt,i,nt,nt,nt,nt
CC(Cc1ccccc1)N/C=C1\CC(=O)NC1=O (stereo not given),nt,nt,nt,i,nt,nt,nt,nt
CC(C)Cc1nnc(NS(=O)(=O)c2ccc(Cl)cc2)s1,i,i,i,i,i,nt,nt,nt
Cc1nc(CSc2nnc3scc(-c4ccc(Cl)cc4)n23)cs1,i,i,i,i,13,18280,nt,+
CC(C)Oc1ccc(C2/C(=C(/O)c3ccc(F)cc3)C(=O)C(=O)N2CCCN(C)C)cc1 (stereo not given),i,i,i,nt,i,nt,nt,nt
CCCCc1ccc(NC(=O)CSCc2cc(=O)[nH][nH]2)cc1,nt,nt,nt,i,nt,nt,nt,nt
CC(C)Nc1nc(SCC(=O)Nc2ccccc2)nc(N2CCOCC2)n1,i,i,i,nt,14.1,20560,i,+
CCCc1nc(NCc2ccncc2)c2nnn(Cc3ccccc3F)c2n1,i,i,i,nt,6.94,7368,i,i
COc1ccc(CNc2nc(NCc3ccc(OC)c(OC)c3)n(C(=O)c3cccs3)n2)cc1OC,nt,nt,nt,i,nt,nt,nt,nt
O=C(C1COc2ccccc2O1)N1CCc2ccccc21 (stereo not given),i,i,i,nt,i,nt,nt,nt
Cn1c(=O)c2[nH]c(CNCc3ccccc3Cl)nc2n(C)c1=O,i,i,i,i,i,nt,nt,nt
COc1ccc(C(=O)N2CCN(S(=O)(=O)c3ccc(C)cc3C)CC2)cc1OC,i,i,i,nt,4.7,10368,i,+
N#CCc1c(C#N)c(N)nc(N2CCN(S(=O)(=O)c3ccccc3)CC2)c1C#N,i,i,i,i,5.5,11684,i,+
COc1cc2c(cc1OC)CN(S(=O)(=O)c1ccc3c(c1)OCCO3)CC2,i,i,i,i,5.27,15328,i,+
COc1ccc(-c2nc(C#N)c(NCC3CCCO3)o2)cc1OC (stereo not given),i,i,i,nt,3.82,8472,i,+
Cc1cc2n(c(=O)c1C#N)CCCN2c1ccccc1,nt,nt,nt,i,nt,nt,nt,nt
CC1CC(C)CN(CCCNC(=O)CNC(=O)Cn2ccc3ccccc3c2=O)C1 (stereo not given),i,i,i,nt,i,nt,nt,nt
Cn1c(=O)n(CC(=O)O)c(=O)c2c1nc1n2CCS1,i,i,i,i,5.7,i,i,i
CC1Oc2ccccc2N(Cc2ccccc2Cl)C1=O (stereo not given),i,i,i,nt,nt,nt,nt,nt
CCOC(=O)C1=C(C)NC2=C(C(=O)CCC2)C1c1ccsc1 (stereo not given),i,i,i,i,i,nt,nt,nt
CCOc1ccccc1OCc1nn2c(COc3ccccc3)nnc2s1,i,i,i,i,i,nt,nt,nt
CC(=O)N1CC=C2C(C#N)=C(N)C(C#N)(C#N)C(CCc3ccccc3)C2C1 (stereo not given),i,i,i,nt,i,nt,nt,nt
SMILES,WNV protease inh,M1 ag,M1 antagonist,Htt clearance,D1 allo mod,D1 PAM confirm,D1 ag no DA,Isoprot counter
OCCNc1ncnc2c1c(-c1ccccc1)c(-c1ccccc1)n2Cc1ccco1,i,i,i,nt,5.8,8384,i,i
N#Cc1nc(-c2ccccc2Cl)oc1NCC1CCCO1 (stereo not given),i,i,i,nt,5.68,10656,i,+
CCCS(=O)(=O)c1c(S(=O)(=O)CCC)c2cc(CC)ccn2c1C(=O)OC,i,i,i,i,6.49,13540,i,+
O=S(=O)(NCCc1ccncc1)c1cc(Br)ccc1F,i,i,i,i,i,nt,nt,nt
CCCCCCC1C(C#N)=C(N)OC2=C1C(=O)CC(C)(C)C2 (stereo not given),i,i,i,nt,3.7,12024,i,+
CCCc1cc(=O)oc2cc(C)cc(O)c12,nt,nt,nt,i,nt,nt,nt,nt
CC(C)CNC(=O)C(=O)N/N=C/c1cccs1,nt,nt,nt,i,nt,nt,nt,nt
CSc1nc(NC(C)(C)C)nc(N2CCOCC2)n1,i,i,i,i,14.9,15276,i,+
COC(=O)c1c(NC(=O)CC2NCCNC2=O)sc2c1CCCC2 (stereo not given),i,i,i,i,i,nt,nt,nt
O=C(OCn1nnc2ccccc2c1=O)c1cc2ccccc2o1,i,i,i,nt,i,nt,nt,nt
COc1ccc(C(C#N)C2(C)OCCO2)cc1OC (stereo not given),i,i,i,i,10,10756,nt,+
C1CNCCNCCNCCN1,i,i,i,nt,i,nt,nt,nt
